Measured values taken from PubChem BioAssay (Tox21).
Where “and” joins values, the source holds several entries; their conditions need not be identical. Identical values can stand only once. Records with an inconclusive call do not appear. Where a call stands in place of a potency, no number is given. Calls of active or inactive are those of the source. Calls follow the shape of the dose curve; as a rule, active = well fitted cell-killing curve with a large enough effect in the repeat runs; inconclusive = weak or mixed curves, or effect the other way; inactive = no such curve, though single readings can be large or run the other way.
Potency is read from the fitted curve at half-maximal effect.

Experiment: qHTS assay to identify small molecule antagonists of the glucocorticoid receptor (GR) signaling pathway - cell viability counter screen (AID 720693); also: nearly all actives have a fitted effect of over 55% in size
Settings: GR-bla HeLa viability, CellTiter-Glo luminescence, 18 h, with 5 nM dexamethasone present; series mostly up to 58.5 µM
Text: National Center for Advancing Translational Sciences [NCATS]
NIH Chemical Genomics Center [NCGC]
U.S. Environmental Protection Agency [EPA]
National Institutes of Environmental Health Sciences [NIEHS]
National Toxicology Program [NTP]
U.S. Food and Drug Administration [FDA]
The Glucocorticoid receptor (GR) is one of the members of the nuclear receptor family of ligand-dependent transcription factors. GR plays a critical role in carbohydrate, protein and lipid metabolisms and programmed cell death. CellSensor GR-bla HeLa cell line (Invitrogen) contains a beta-lactamase reporter gene under the control of the glucocorticoid response element stably integrated into HeLa cells, a cervical cancer cell line that expresses glucocorticoid receptor. The activation of the reporter gene under culture conditions can be detected by fluorescence intensity. This cell line has been used to screen the Tox21 10K compound library and to identify the compounds that inhibit the GR signaling. The cytotoxicity of the Tox21 compound library against the GR-bla HeLa cell line was tested in parallel by measuring the cell viability using CellTiter-Glo assay in the same wells.
Tox21 Assay Protocol Summary:
The GR-bla HeLa cells were dispensed at 1500 cells/5 ul/well in 1536-well black wall/clear bottom plates using a Multidrop Combi (ThermoFisher Scientific, Waltham, MA) dispenser. After the assay plates were incubated at a 37 C/5% CO2 incubator for 4 hours, 23 nL of compounds dissolved in DMSO, positive controls or DMSO only was transferred to the assay plate by a pintool station (Kalypsys, San Diego, CA), followed by addition of 1 uL of dexamethasone (5 nM, final concentration in the well). The plates were incubated at 37 C for 18 hours. After 1 uL of LiveBLAzerTM B/G FRET substrate was added using a Flying Reagent Dispenser (Aurora Discovery, San Diego, CA), the plates were incubated at room temperature (RT) for 2 hours, and fluorescence intensity was measured by an Envision plate reader (PerkinElmer, Shelton, CT). After measurement of bla assay, 3 ul CellTiter-Glo (Promega, Madison, WI) was added to measure the cytotoxicity and the plates were then incubated at RT for 30 min. The luminescence was measured using a ViewLux (Perkin Elmer) plate reader.
In the case of `ClC1=C(Cl)C2(Cl)C3C(Cl)C(Cl)CC3C1(Cl)C2(Cl)Cl` (stereo not given), the Potency is reported as “inactive”. In the case of `CCCOCC(=Nc1ccc(Cl)cc1C(F)(F)F)n1ccnc1`, the Potency is reported as 15.5 µM (active). With `CCCCCCCCCBr` the Potency was “inactive”. In the case of `N#C/C=C/C#N`, the Potency is reported as “inactive”. For `Fc1cccc(Cl)c1CCl`, the Potency was “inactive”. With `C[C@H]1CC[C@@H]2[C@@H](C)[C@H]3[C@H](C[C@H]4[C@@H]5CC=C6CC(O[C@@H]7O[C@H](CO)[C@H](O)[C@H](O[C@@H]8O[C@H](CO)[C@@H](O)[C@H](O)[C@H]8O)[C@H]7O[C@H]7O[C@@H](C)[C@H](O)[C@@H](O)[C@H]7O)CC[C@]6(C)[C@H]5CC[C@]34C)N2C1` (stereo not given in full) the Potency was “inactive”. For `Oc1c(Br)c(Br)c(Br)c(Br)c1Br`, the Potency was “inactive”. With `CCOC(=O)CC(=O)CCl` the Potency was “inactive”. For `CC(=O)OC1(c2ccccc2)CCN(CCc2ccccc2)CC1`, the Potency was “inactive”. In the case of `Nc1ccccc1C(=O)Oc1ccc2ccccc2c1`, the Potency is reported as “inactive”. With `ClC1=C(Cl)[C@]2(Cl)[C@H]3[C@H]([C@H]4C=C[C@H]3C4)[C@@]1(Cl)C2(Cl)Cl` the Potency was “inactive”. For `O=C/C(Cl)=C(/Cl)C(=O)O`, the Potency was “inactive”. In the case of `O=C(NC(=O)c1c(F)cccc1F)Nc1cc(Cl)c(OC(F)(F)C(F)F)c(Cl)c1`, the Potency is reported as “inactive”. For `CC1(C)CN=C(NN=C(/C=C/c2ccc(C(F)(F)F)cc2)/C=C/c2ccc(C(F)(F)F)cc2)NC1`, the Potency was 24.5 µM (active). With `CC1(C)C(/C=C(\Cl)C(F)(F)F)C1C(=O)OC(C#N)c1cccc(Oc2ccccc2)c1` (stereo not given) the Potency was “inactive”. In the case of `CC(C)CC(C)N` (stereo not given), the Potency is reported as “inactive”. In the case of `CC(Cc1ccc(C(C)(C)C)cc1)CN1C[C@@H](C)O[C@@H](C)C1` (stereo not given in full), the Potency is reported as “inactive”. In the case of `CN(C)CCc1c[nH]c2cccc(O)c12`, the Potency is reported as “inactive”. With `Oc1ccc(C(=C(Cl)Cl)c2ccc(O)cc2)cc1` the Potency was “inactive”. In the case of `Cc1cc(C(F)(C(F)(F)F)C(F)(F)F)ccc1NC(=O)c1cccc(I)c1C(=O)NC(C)(C)CS(C)(=O)=O`, the Potency is reported as “inactive”. In the case of `O=[N+]([O-])c1ccc(Oc2ccc(C(F)(F)F)cc2[N+](=O)[O-])cc1`, the Potency is reported as “inactive”. With `NNC(=O)c1ccccc1` the Potency was “inactive”. In the case of `O=C(CBr)c1ccc(O)cc1`, the Potency is reported as “inactive”. With `CC(C)CC(C)(c1ccc(O)cc1)c1ccc(O)cc1` the Potency was 49 µM (active). For `BrCBr`, the Potency was “inactive”. In the case of `ClCc1ccc(Cl)cc1Cl`, the Potency is reported as “inactive”. With `CCC(C)(C)C(=O)OC1=C(c2ccc(Cl)cc2Cl)C(=O)OC12CCCCC2` the Potency was “inactive”. With `Cc1cc(N=Nc2ccccc2C)ccc1N` the Potency was 49 µM (active). For `CC(C)[C@H](C(=O)O[C@H](C#N)c1cccc(Oc2ccccc2)c1)c1ccc(Cl)cc1`, the Potency was “inactive”. For `CCCCCCCCCCCCCCCCCCn1cc[n+](C)c1`, the Potency was 24.4 µM (active). With `COc1cccc(C(=O)CCN[C@@H](C)[C@H](O)c2ccccc2)c1` the Potency was “inactive”. In the case of `CCN(CC)c1c([N+](=O)[O-])cc(C(F)(F)F)c(N)c1[N+](=O)[O-]`, the Potency is reported as “inactive”. For `c1ccc(OCC2CO2)cc1` (stereo not given), the Potency was “inactive”. For `C=CCC1=C(C)C(OC(=O)C2C(C=C(C)C)C2(C)C)CC1=O` (stereo not given), the Potency was 46.3 µM (active). In the case of `O=C(O)COc1nc(Cl)c(Cl)cc1Cl`, the Potency is reported as “inactive”. For `COC(=O)N(C(=O)N1CO[C@@]2(C(=O)OC)Cc3cc(Cl)ccc3C2=N1)c1ccc(OC(F)(F)F)cc1`, the Potency was “inactive”. With `CCCCCCCCCCCCCCCC[N+](C)(C)C` the Potency was 23.9 µM (active) and 26.6 µM (active) and 34.7 µM (active). For `C[C@]12Cc3nonc3C[C@@H]1CC[C@@H]1[C@@H]2CC[C@@]2(C)[C@H]1CC[C@]2(C)O`, the Potency was “inactive”. For `Nc1ccc(Sc2ccc(N)cc2)cc1`, the Potency was “inactive”. For `CC(C)OC(=S)S`, the Potency was “inactive”.
